This is one part of a sample in which hits are shown more often than they occur.
12-LOX inh: Primary qHTS assay for inhibitors of human arachidonate 12S-lipoxygenase (ALOX12): Round 2. Potency, µM (highest dose often 108 µM), for the others: at the top dose activity change, negative = inhibition, usual class: inhibitors. Polyunsaturated fatty acid lipoxygenase ALOX12 (Homo sapiens), P18054. hit rate 1.1% among 580,000. purified 12hLO, xylenol orange hydroperoxide absorbance. AID 1671190, 2021; also: potency is read from the fitted curve at half-maximal effect
Target sequence (P18054 whole entry, looked up): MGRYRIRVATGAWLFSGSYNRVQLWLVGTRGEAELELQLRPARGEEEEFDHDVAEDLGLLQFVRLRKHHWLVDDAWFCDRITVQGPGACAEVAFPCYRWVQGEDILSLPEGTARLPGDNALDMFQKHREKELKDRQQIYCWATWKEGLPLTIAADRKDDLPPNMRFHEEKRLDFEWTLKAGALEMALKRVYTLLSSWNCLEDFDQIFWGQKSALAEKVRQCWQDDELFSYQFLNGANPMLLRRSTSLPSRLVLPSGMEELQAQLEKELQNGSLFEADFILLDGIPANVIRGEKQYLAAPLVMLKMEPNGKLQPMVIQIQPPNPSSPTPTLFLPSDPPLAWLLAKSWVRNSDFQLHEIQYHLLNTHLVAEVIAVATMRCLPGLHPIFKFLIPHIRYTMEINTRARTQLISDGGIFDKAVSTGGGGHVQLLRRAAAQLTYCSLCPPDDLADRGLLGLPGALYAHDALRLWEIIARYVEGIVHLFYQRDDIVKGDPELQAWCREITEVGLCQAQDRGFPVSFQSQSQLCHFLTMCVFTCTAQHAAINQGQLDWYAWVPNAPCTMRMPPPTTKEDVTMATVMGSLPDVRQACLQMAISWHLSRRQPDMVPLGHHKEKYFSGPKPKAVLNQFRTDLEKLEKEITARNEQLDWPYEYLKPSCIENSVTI
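Purified human 12hLO at 150 nM in 25 mM Hepes, 0.01% Triton X-100, pH 7.0, preincubated 15 min at room temperature with compound. Reaction started with 40 uM arachidonic acid, 30 min at room temperature. Hydroperoxide measured by Fe-xylenol orange, 573/405 nm absorbance ratio.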
HT1080 IDH1KD tx: qHTS for induction of synthetic lethality in tumor cells producing 2HG: qHTS for the HT-1080-IDH1KD cell line. HT-1080 IDH1 knockdown viability, ATP luminescence, 48 h. Potency, µM (highest dose often 46.1 µM), without a hit: top-dose activity, negative = toxicity, usual class: cytotoxic. AID 686971, 2013. hit rate 2% among 360,000;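 also: potency is read from the fitted curve at half-maximal effect; 0% = DMSO wells and -100% = cell-free medium wells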
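Assay cells: HT-1080 with IDH1 knockdown, 750 per well, RPMI/5% FBS. Exposure: 48 h at 37 °C following 2 h pre-incubation. Read: CellTiter-Glo luminescence; fitted concentration-response, curve class assigned.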
HT1080-NT tox: qHTS for induction of synthetic lethality in tumor cells producing 2HG: qHTS for the HT-1080-NT fibrosarcoma cell line; HT-1080-NT fibrosarcoma viability, CellTiter-Glo ATP luminescence, 48 h; Potency, µM (titrated, usually from 46.1 µM), for the others: at the top dose activity, negative = less viability, usual class: cytotoxic; hit rate 1.6% among 360,000;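 also: NT is the 2HG producing partner of a matched IDH1 knockdown line; potency is read from the fitted curve at half-maximal effect; 0% = DMSO-treated cells and -100% = media-only wells without cells; nearly all actives have a fitted effect of over 55% in size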
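A 48-hour cytotoxicity screen used HT-1080-NT cells plated 2 hours before compound delivery. ATP-based CellTiter-Glo luminescence measured viability, normalized to DMSO and no-cell controls.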
IL-1B inflam inh: qHTS for Inhibitors of Inflammasome Signaling: IL-1-beta AlphaLISA Primary Screen; THP-1 LPS/ATP IL-1B secretion, AlphaLISA, 16 h; stronger effect = lower value; activity change, % at 57.5 µM; hit rate 4.7% among 360,000; in the data active = activity change below about -50%; inconclusive = mostly about -30% to -49%
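Secreted IL-1B measured by AlphaLISA bead assay after 16 h compound exposure of THP-1 cells; compounds (final up to 57.5 uM) added 1 h before LPS (250 ng/mL) and ATP (1.25 mM) stimulation; lower signal means less secretion.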
DT40 TDP1 no CPT: qHTS for Inhibitors of human tyrosyl-DNA phosphodiesterase 1 (TDP1): qHTS in cells in absence of CPT; DT40 Tdp1-/- hTDP1 cells, no CPT, ATP luminescence, 48 h; Potency, µM (titrated, usually from 46.2 µM), for inactives: at the top dose activity change, negative = growth inhibition, hits mostly inhibitors; hit rate 15% among 420,000; also: potency is read from the fitted curve at half-maximal effect; nearly all actives have a fitted effect of over 55% in size
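Chicken DT40 Tdp1-/- cells complemented with human TDP1, screened without camptothecin (DMSO vehicle only), 400 cells/well. Compounds pin-transferred, cells incubated at 37 °C for at least 48 hr. Growth read as ATP-dependent luminescence (CellTiter-Glo, 30 min at RT).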
TDP1 cell CPT: qHTS for Inhibitors of human tyrosyl-DNA phosphodiesterase 1 (TDP1): qHTS in cells in presence of CPT; Potency, µM (series often up to 46.2 µM), for the others: top-dose activity change, negative = growth inhibition, actives largely listed as inhibitors; hit rate 12% among 420,000; chicken DT40 Tdp1-/-;hTDP1 cells + 20 nM CPT, ATP luminescence, 48 h; AID 686979, 2013; also: potency is read from the fitted curve at half-maximal effect; nearly all actives have a fitted effect of over 55% in size
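Chicken DT40 Tdp1-/- cells complemented with human TDP1, 400 cells/well, exposed to compounds plus 20 nM camptothecin for at least 48 h at 37 C; viability read as ATP content by CellTiter-Glo luminescence.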
* = called active by the depositor; i = inactive; ? = inconclusive; nt = not tested or not shown; [ ] = remark or other dose. Unless noted, calls follow the shape of the dose curve; as a rule, active = well fitted curve in the direction sought with a large enough effect; inconclusive = small, poorly fitted or top-dose-only effect, or another doubt; inactive = no such curve, though single readings can be large; an effect the other way counts as inactive or inconclusive. Unless noted, % is scaled to controls: 0 for no effect and ±100 for the full control effect.

SMILES	12-LOX inh	HT1080 IDH1KD tx	HT1080-NT tox	IL-1B inflam inh	DT40 TDP1 no CPT	TDP1 cell CPT
CCOC(=O)c1ccc(N2C(=O)C=CC2=O)cc1	nt	-11.8%	?	-89.5*	1.03µM*	0.82µM*
CCOC(=O)c1cc(-c2ccc(OC)cc2)n(CCC(=O)NC2CCN(Cc3ccccc3)CC2)c1C	-13.5%	-27.6%	-28.2%	-3.8	20.6µM*	?
O=c1oc2ccccc2c(NC2CCCCC2)c1NS(=O)(=O)c1ccc(F)cc1	-4.4%	-9.8%	-17.2%	-20.7	?	?
Cc1cc(C(=O)CCC(=O)N(C)CC(=O)Nc2ccc(OC(F)(F)F)cc2)c(C)s1	-29.4%	-12.7%	-4.2%	-2.6	?	?
N#C/C(=C\c1c(F)cccc1Cl)C(=O)NC1CC1	?	-11.8%	-22.2%	-74.1*	?	?
Cc1cnc(C(=O)Nc2ccc(C)c(S(=O)(=O)N(C)C)c2)cn1	-1.0%	16.5%	14.8%	5.9	14.6µM*	?
CSc1nc2nc(C)c(CCC(=O)OCC(=O)Nc3ccc(F)cc3)c(C)n2n1	-29.6%	6.3%	4.8%	2.6	9.0%	-2.9%
COc1ccccc1NC(=O)CSC1=Nc2ccccc2C2=NC(Cc3ccccc3)C(=O)N12 (stereo unspecified)	-19.1%	nt	nt	nt	?	23.1µM*
COc1ccc(CN2C(=O)COC[C@H]2C(=O)Nc2ccc(OC)c(C(F)(F)F)c2)cc1	1.1%	nt	nt	nt	nt	nt
CCCCCC(=O)Nc1cc(S(=O)(=O)N2CCOCC2)ccc1N1CCN(C)CC1	?	-1.6%	-2.5%	-16.3	0.3%	-11.4%
CCOc1ccccc1C(=O)NCC(=O)N1CCN(Cc2ccc3c(c2)OCO3)CC1	nt	?	?	-79.9*	?	29.1µM*
COc1cc2c(Nc3ccc(Br)cc3F)ncnc2cc1OCC1CCN(C)CC1	-26.7%[57.4 µM]	nt	nt	nt	4.73µM*	4.73µM*
CC(C)(C)c1ccccc1OCC(=O)Nc1ccccc1C(=O)NCc1cccnc1	-3.5%	?	?	-89.9*	16.4µM*	?
COc1cccc(NC2C=CS(=O)(=O)C2)c1 (stereo unspecified)	-1.5%	7.3%	5.7%	-17.0	6.6%	7.0%
O=S(=O)(c1ccc(C(F)(F)F)cc1)N1CCCc2nc(-c3ccccc3)ccc21	-1.4%	nt	nt	nt	nt	nt
NC(=O)N/N=C/c1c(O)ccc2oc3c(c12)CCCC3	-14.7%	-8.4%	-18.5%	-98.0*	?	?
COc1ccccc1NC(=O)Nc1cc(NC(=O)Nc2ccccc2OC)c(C)nc1C	-19.2%	16.4µM*	16.4µM*	36.5	?	?
Cc1noc(C)c1[S+](=O)([O-])N1CCC2OCCN(Cc3ccccc3)C(=O)C2C1 (stereo unspecified)	100µM*	nt	nt	nt	nt	nt
COC(=O)COc1ccc(-c2nccc(-c3ccccn3)n2)cc1	0.0%	20.2%	16.8%	-4.9	5.7%	19.5%
CCCc1cc(=O)oc2cc(OCC(=O)NCCc3c[nH]c4ccccc34)ccc12	-27.4%	?	?	-21.4	16.4µM*	23.1µM*
CCn1c(Cn2nnc(-c3ccccc3)n2)nnc1SCC(=O)N1CCOCC1	0.0%	-3.0%	-5.2%	-6.2	-0.5%	-3.4%
COc1ccc(CCNC(=O)c2ccc3c(c2)c(C)c(C)n3Cc2ccc(F)cc2)c(OC)c1OC	-23.4%	nt	nt	nt	23.1µM*	18.4µM*
CCCC(=O)Nc1cc2c3c(c1)CC(=O)N3CCC2	13.9%	-4.1%	7.1%	-16.6	?	-3.0%
COc1ccc(C(C(=O)NC2CCCC2)n2c(Cc3cc(F)cc(F)c3)nc3ccccc32)cc1 (stereo unspecified)	18.0%	-10.4%	?	?	?	?
COc1cccc(/C=N/NC(=O)c2[nH]nc3c2CCc2ccccc2-3)c1	i	2.06µM*	3.66µM*	nt	4.11µM*	4.11µM*
SMILES	12-LOX inh	HT1080 IDH1KD tx	HT1080-NT tox	IL-1B inflam inh	DT40 TDP1 no CPT	TDP1 cell CPT
CCc1ccc(S(=O)(=O)NCCc2csc(-c3ccccc3)n2)s1	?	6.4%[9.24 µM]	?	-26.2	23.1µM*	?
COc1cc(C)nc(N2CCCC(C(=O)Nc3cccc(Cl)c3C)C2)n1 (stereo unspecified)	0.0%	5.0%	9.4%	15.6	?	23.1µM*
C[C@H]1CN([C@@H](C)CO)C(=O)c2cc(C#Cc3ccccn3)cnc2O[C@@H]1CN(C)Cc1ccccc1	0.0%	5.3%	6.4%	-8.9	-21.4%	12.7%
CN(C)c1ccc(C(CNC(=O)Cc2cccc3ccccc23)N(C)C)cc1 (stereo unspecified)	17.7%	-8.2%	-11.8%	-26.8	?	-45.5%
C[C@H](NC(=O)c1ccccc1)C(=O)N1CCN(Cc2ccc3c(c2)OCO3)CC1	6.3%	11.3%	14.3%	0.0	-16.8%	-19.8%
CC(=O)Nc1ccc(/C=N/NC(N)=S)cc1	-9.2%[22.9 µM]	nt	nt	nt	-17.6%	5.3%
COc1cc2ncnc(Nc3cccc(Br)c3)c2cc1OC	?	nt	nt	nt	?	16.8µM*
O=C(Cc1ccsc1)N1CCC(n2cnnc2-c2ccccc2)C1 (stereo unspecified)	31.6%	nt	nt	nt	nt	nt
Cc1cc(C(=O)N2CCCn3ccnc3C2c2cnn(C)c2)n(C)n1 (stereo unspecified)	29.4%	nt	nt	nt	nt	nt
CCOc1cc(NC(=O)c2ccco2)c(OCC)cc1NC(=O)COc1ccccc1C	-5.1%	2.1%	6.4%	-9.9	4.11µM*	4.61µM*
O=C(Nc1ccccc1)OCCNC(=O)c1cccc(Br)c1	34.5%	-25.7%	-6.3%	19.7	-25.2%	0.1%
COc1ccc(C(=O)COC(=O)c2nc3nccc(C)n3n2)cc1F	234.5%	1.7%	7.2%	-1.8	-15.6%	-12.2%
Cc1ccc2nc(NC(=O)Cn3nc4c(cc3=O)CCCCC4)sc2c1	6.9%	nt	nt	nt	nt	nt
CCN(Cc1nc2ccccc2c(=O)[nH]1)C(=O)COc1ccccc1Cc1ccccc1	-20.1%	?	?	-67.0*	4.11µM*	4.61µM*
COc1ccc(C(=O)Nc2ccc3nc(N4CCCCC4)cc(C)c3c2)c(OC)c1	-19.1%	nt	nt	nt	?	-23.5%
CCC(Sc1nncn2c1cc1sccc12)C(=O)Nc1cccc(OC)c1 (stereo unspecified)	-16.6%	nt	nt	nt	23.1µM*	?
Cn1nccc1C(=O)N1CC(c2nc(CCOCC3CCCC3)no2)C1	35.0%	nt	nt	nt	nt	nt

Screening results: PubChem BioAssay, National Center for Advancing Translational Sciences (NCATS)
